From PubChem BioAssay AID623911 (Vanderbilt High Throughput Screening Facility, 2012)
About 770 (37%) of roughly 2,100 compounds were called active.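 The calls were made as follows: active = by-eye trace score of 1 for enhancers or -1 for inhibitors, so actives lie on both sides (some results past the limit were not filed as active); inactive = score 0, or 3 fluorescent, or 4 baseline rise.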 The list shows a part of the results.

target: G protein-activated inward rectifier potassium channel 2 (Homo sapiens) + G protein-activated inward rectifier potassium channel 1 (Homo sapiens) (UniProt P48051+P48549); test: GIRK1/2 thallium flux modulators, retest, confirmation, cell-based, HEK293 rmGlu8/hGIRK1/2, FluoZin-2 (AID 623911); conditions: HEK293 rmGlu8/hGIRK1/2, thallium flux FluoZin-2; actives lie on both sides; glutamate co-added at its EC20 level
Sequence (P48051 whole entry, looked up): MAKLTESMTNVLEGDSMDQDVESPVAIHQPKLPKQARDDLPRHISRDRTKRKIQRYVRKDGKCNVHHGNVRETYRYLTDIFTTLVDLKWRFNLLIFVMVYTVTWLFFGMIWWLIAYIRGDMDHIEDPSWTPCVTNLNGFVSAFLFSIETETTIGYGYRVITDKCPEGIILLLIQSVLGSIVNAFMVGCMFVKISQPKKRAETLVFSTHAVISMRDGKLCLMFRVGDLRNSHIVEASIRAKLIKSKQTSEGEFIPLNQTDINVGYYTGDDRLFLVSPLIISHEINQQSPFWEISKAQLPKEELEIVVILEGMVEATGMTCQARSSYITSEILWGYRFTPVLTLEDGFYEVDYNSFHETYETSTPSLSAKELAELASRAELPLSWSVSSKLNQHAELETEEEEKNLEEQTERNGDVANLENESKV
Sequence (P48549 whole entry, looked up): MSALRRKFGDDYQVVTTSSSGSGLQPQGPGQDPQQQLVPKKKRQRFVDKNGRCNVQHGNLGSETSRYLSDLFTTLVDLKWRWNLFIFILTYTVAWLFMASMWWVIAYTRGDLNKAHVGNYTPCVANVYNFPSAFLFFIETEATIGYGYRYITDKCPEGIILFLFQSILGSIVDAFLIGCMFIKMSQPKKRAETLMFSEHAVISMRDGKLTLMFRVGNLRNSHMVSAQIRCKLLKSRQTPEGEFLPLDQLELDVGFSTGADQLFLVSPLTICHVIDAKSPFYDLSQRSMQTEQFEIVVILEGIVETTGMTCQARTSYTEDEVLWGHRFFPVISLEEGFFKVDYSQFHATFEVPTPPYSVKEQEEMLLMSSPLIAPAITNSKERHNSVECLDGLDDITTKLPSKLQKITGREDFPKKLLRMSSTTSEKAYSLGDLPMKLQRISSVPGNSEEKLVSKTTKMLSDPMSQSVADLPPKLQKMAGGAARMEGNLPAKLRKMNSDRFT

Row | SMILES | manual score
1 | Cc1cccc(OCC(=O)NC(=S)N2CCCc3ccccc32)c1 | 0 (inactive)
2 | O=C(NC(=S)Nc1ccccc1N1CCOCC1)c1cccs1 | 0 (inactive)
3 | Cc1cc(C=C2C(=O)c3ccccc3C2=O)c(C)n1-c1ccccc1 | 0.5 (inactive)
4 | O=C(/C=C/c1ccccc1)NC(NC(=S)Nc1cccc(O)c1)C(Cl)(Cl)Cl (stereo not drawn) | 3 (inactive)
5 | CCCCn1c(SCC(=O)Nc2ccc(OC)cc2)nc2ccc(N3CCOCC3)cc2c1=O | 0 (inactive)
6 | O=C(O)c1cnc(-c2ccccc2)nc1Sc1ccccc1Cl | 0 (inactive)
7 | O=C(NC(=S)Nc1ccc2oc(-c3cccnc3)nc2c1)c1cccc(Cl)c1 | 0 (inactive)
8 | CCCc1cc(=O)n2[nH]c(-c3ccc(Br)cc3)cc2n1 | 0 (inactive)
9 | Cc1ccc(C(=O)Nc2nc(-c3ccccc3)c(-c3ccccc3)o2)cc1 | 1 (active)
10 | Cc1nnc2n(C3CCCCC3)c(=O)c3c4c(sc3n12)COC(C)(C)C4 | 0 (inactive)
11 | O=C1NC(=S)SC1=C1CCCCCC1 | 1 (active)
12 | Cc1ccc(N2C=Nc3ccc(C)c4nc(C)cc2c34)cc1 | -1 (active)
13 | O=C(Nc1nnc(-c2ccc(Cl)cc2)o1)C1=COCCO1 | 0 (inactive)
14 | CC(C)C(C)(C#N)NC(=O)CSc1ncnc2sc(-c3ccccc3)cc12 (stereo not drawn) | 0 (inactive)
15 | Cc1ccc2cccc(S(=O)(=O)N3CCN(c4ccccc4F)CC3)c2n1 | -1 (active)
16 | COc1ccc(C(=O)NNC(=S)NC(=O)c2ccco2)cc1 | 1 (active)
17 | O=C1c2ccccc2C(Nc2ccc3c(c2)OCCO3)N1Cc1ccccc1 (stereo not drawn) | -1 (active)
18 | Cc1cccc(NC(=S)NC(=O)c2ccco2)n1 | 1 (active)
19 | N#Cc1ccc(-c2csc(NC3=NCCCCC3)n2)cc1 | -1 (active)
20 | CCOc1ccccc1N1CCN(C(=O)c2cc3c(s2)CCC3)CC1 | -0.5 (inactive)
21 | Cc1nn(-c2ccccc2)c(OC(=O)c2cccs2)c1S(=O)(=O)c1ccccc1 | 0 (inactive)
22 | Cc1cccc(NC(=O)NC(=S)NC(=O)c2ccccc2)c1 | 0 (inactive)
23 | Cc1cc(C)c2c(c1)/C(=N/NC(=S)Nc1ccc(F)cc1)CCC2 | 0 (inactive)
24 | CCN(CC)S(=O)(=O)c1cccc(S(=O)(=O)c2cccc(S(=O)(=O)N(CC)CC)c2)c1 | -1 (active)
25 | S=C1CCSc2ccc(Cl)cc2N1 | 1 (active)
26 | Cc1cs/c(=N\N=C\c2cccc([N+](=O)[O-])c2)n1Cc1ccco1 | 0 (inactive)

Row | SMILES | manual score
27 | COCCCNc1c2c3c(cccc3[nH]c1=O)C(=O)c1ccccc1-2 | 3 (inactive)
28 | CCOC(=O)N1CCN(C(=O)CN(Cc2ccccc2)S(=O)(=O)c2ccc(OC)c(C)c2)CC1 | -1 (active)
29 | CCOC(=O)c1c(C)[nH]c(=S)c(C#N)c1-c1ccc(Cl)cc1 | 0 (inactive)
30 | COc1cc(NC(=O)c2ccc(C)cc2)c(OC)cc1NC(=O)CN1CCCCC1 | 0 (inactive)
31 | Cc1ccc(C)c(NC(=S)NNC(=O)c2cc3c(s2)CCC(C)C3)c1 (stereo not drawn) | 1 (active)
32 | SC(COCc1ccccc1)CN1CCN(Cc2ccc3c(c2)OCO3)CC1 (stereo not drawn) | -0.5 (inactive)
33 | COc1ccc(-n2ncc3c(NCc4cccs4)ncnc32)cc1 | 0 (inactive)
34 | CC(C)n1c(O)c(N=Nc2ccccn2)c2ccccc21 | 0 (inactive)
35 | Cc1cc(C)cc(OCC(=O)N2N=C(C(F)(F)F)CC2(O)C(C)(C)C)c1 (stereo not drawn) | 0 (inactive)
36 | Cc1ccc(OCC(O)Cn2c(=N)n(CCN3CCCCC3)c3ccccc32)cc1 (stereo not drawn) | -1 (active)
37 | CC(C)(C)NC(=O)C(=O)NNC(=O)c1ccc(C(C)(C)C)cc1 | 1 (active)
38 | O=C(CSc1ccccc1)N(c1ccc(Br)cc1)c1nccs1 | 0 (inactive)
39 | CCN(CC)c1cnn(C/C(=N\OC)c2ccc(Cl)cc2)c(=O)c1Br | -1 (active)
40 | CCc1sc(NC(=O)CN2CCOCC2)nc1-c1ccccc1 | 0 (inactive)
41 | Cc1cc(N2CCOCC2)n2nc(C)c(-c3ccccc3)c2n1 | 0 (inactive)
42 | O=c1c2ccccc2[nH]c(=S)n1CCCN1CCN(C2CCCCC2)CC1 | -1 (active)
43 | Cc1ccc(CN2C3=NCCCN3c3ccccc32)cc1 | -1 (active)
44 | Cc1ccc(OC(=S)Nc2ccccc2)c(C)c1 | 0 (inactive)
45 | CCOC(=O)C1CCCN(c2nc(C)nc3c2oc2ccccc23)C1 (stereo not drawn) | -1 (active)
46 | O=C(NC(=S)Nc1ccccc1)c1csnn1 | 1 (active)
47 | C=C(C)CNC(=S)Nc1cccc2cnccc12 | 0 (inactive)
48 | Cn1c(NCc2cccc(Br)c2)nc2ccccc21 | -1 (active)
49 | CCCCN(CCCC)C(=S)NC(=O)c1ccccc1Cl | 1 (active)
50 | COc1ccc2[nH]c(C)c(C(=O)CN3CC(C)OC(C)C3)c2c1 (stereo not drawn) | 0 (inactive)
51 | CC(C)C1Cc2c(sc3[nH]c(=S)n(Cc4ccccc4)c(=O)c23)CO1 (stereo not drawn) | 1 (active)
52 | O=C(NC(=S)N1CCN(c2c(Cl)cccc2[N+](=O)[O-])CC1)c1cccs1 | 1 (active)

Row | SMILES | manual score
53 | Cc1ccc(C(=O)CC(=O)COc2ccc(Cl)cc2)cc1 | 0 (inactive)
54 | Cc1c(C(=O)O)sc2nc3n(c(=O)c12)CCC(C)CC3 (stereo not drawn) | 0 (inactive)
55 | NC(=O)Nc1cccc2ccccc12 | 0 (inactive)
56 | CC1CN(S(=O)(=O)c2ccc(C(=O)Nc3nnc(-c4ccc5c(c4)CCCC5)o3)cc2)CC(C)O1 (stereo not drawn) | 0 (inactive)
57 | O=C1NC(=S)/C(=C\c2ccc(-c3ccccc3Cl)o2)S1 | 3 (inactive)
58 | Cc1cnc(NC(=O)COc2ccccc2Cl)s1 | 0 (inactive)
59 | O=C(Nc1ccccc1C(=O)O)c1ccc(NC(=O)c2ccc(Br)o2)cc1 | -0.5 (inactive)
60 | CCC/C(=N/NC(=O)c1cccc(Cl)c1)c1ccccc1 | 0 (inactive)
61 | COc1ccc(CCNC(=O)CSc2nnc(-c3ccc(F)cc3)c3ccccc23)cc1OC | -1 (active)
62 | CCOc1[nH]n(-c2ccc(Cl)cc2)c(=O)c1C=Nc1ccc(Cl)cc1 | 0 (inactive)
63 | Cc1ccc(C)c2[nH]c(=O)c(CN(CCN3CCCC3)C(=O)Nc3ccc(F)cc3)cc12 | -1 (active)
64 | CN1C(=O)c2oc3ccccc3c(=O)c2C1c1ccccn1 (stereo not drawn) | 0 (inactive)
65 | CCOc1cc(C(=O)NCc2ccncc2)cc(OCC)c1OCC | 0 (inactive)
66 | COc1ccc(OC)c(C(=O)c2coc3ccc(O)c(CN4CCOCC4)c23)c1 | -1 (active)
67 | CCCC(c1c(C)n(C)n(-c2ccccc2)c1=O)c1c(C)n(C)n(-c2ccccc2)c1=O | 0 (inactive)
68 | Cc1cc(=O)n2[nH]c(C)c(-c3ccccc3)c2n1 | 0.5 (inactive)
69 | CCOC(=O)C(C)Sc1nnc(-c2c[nH]c3ccccc23)n1C (stereo not drawn) | -0.5 (inactive)
70 | O=C(NCCCN1CCN(c2cccc(Cl)c2)CC1)c1cccc(N2CCCC2=O)c1 | 0 (inactive)
71 | CCCCn1c(-c2csc3c2CCCC3)n[nH]c1=S | -0.5 (inactive)
72 | Oc1c(C=NCc2ccncc2)sc2ccccc12 | 1 (active)
73 | CCn1c(=O)c(C(=O)NCCCO)c(O)c2ccccc21 | 0 (inactive)
74 | COc1ccc2cc(C(=O)Nc3ccccc3)sc(=O)c2c1OC | 0 (inactive)
75 | O=C(Nc1nncs1)c1ccccc1NS(=O)(=O)c1cccs1 | 0 (inactive)
76 | COc1ccc(/C=C/C(=O)N2CCN(S(=O)(=O)/C=C/c3ccccc3)CC2)cc1OC | 0 (inactive)
77 | CC(/C=N/n1c(-c2ccco2)n[nH]c1=S)=C\c1ccccc1 | 0 (inactive)
78 | COc1ccc(OC)c(Nc2cc(-c3ccccc3)nc(N)n2)c1 | -0.5 (inactive)

Row | SMILES | manual score
79 | C(/C=C/C=C/Nc1ccccc1)=Nc1ccccc1 | 3 (inactive)
80 | Cc1cccc(-n2c(-c3csc(C(C)C)c3)n[nH]c2=S)c1 | 0 (inactive)
81 | NS(=O)(=O)c1ccc(CCNC2CC(=O)N(Cc3ccccc3)C2=O)cc1 (stereo not drawn) | 0 (inactive)
82 | O=C(N/N=C/c1ccc(Sc2ccccn2)o1)c1cc2ccccc2cc1O | 1 (active)
83 | COC(=O)c1nc(NC(C)=O)n[nH]1 | 0 (inactive)
84 | CCCCCCCC1CC(CSc2ncn[nH]2)OC1=O (stereo not drawn) | 0 (inactive)
85 | CCOc1ccccc1Cn1c(=O)oc2ccc(C)cc21 | -1 (active)
86 | CC(C)C(=O)Nc1ccccc1N1CCN(C(=O)c2ccccc2)CC1 | -1 (active)
87 | O=c1c2c3c(sc2nc2n1CCCCC2)CCCCC3 | 0 (inactive)
88 | COc1ccc(CNC(=O)CSCc2ccccc2Cl)cc1 | 0 (inactive)
89 | CCCc1noc2c1/C(=N\O)CC(CC(C)SCC)C2 (stereo not drawn) | -1 (active)
90 | COC(=O)NC(=S)Nc1ccc(Oc2ccc(Cl)cc2Cl)c(Cl)c1 | 0 (inactive)
91 | CCOC(=O)Cn1c(=N)n(Cc2ccccc2F)c2ccccc21 | -1 (active)
92 | C/C(=N\NC(=O)c1cccc(F)c1)c1ccc(Br)s1 | 1 (active)
93 | O=C1C2C3C=CC(C3)C2C(=O)N1/N=C/c1cn(Cc2ccccc2)c2ccccc12 (stereo not drawn) | 0 (inactive)
94 | CC(C)CNC(=S)NC(=O)c1ccccc1Cl | 0 (inactive)
95 | O=c1c(-c2ccc(Cl)cc2)[n+]([O-])c2ccccc2n1O | 2 (inactive)
96 | Cc1cccc2c1nc(-c1ccccc1)n1cnnc21 | 0 (inactive)
97 | C=CCn1c(-c2cccs2)nc2ccccc21 | 0 (inactive)
98 | CCc1nc(N2CCOCC2)c(C#N)c2c1CCCC2 | 0 (inactive)
99 | FC(F)(F)c1cccc(N2CCN(C(=S)NC3CCCCC3)CC2)c1 | 0 (inactive)
100 | O=P(CCCCCCCCCP(=O)(c1ccccc1)c1ccccc1)(c1ccccc1)c1ccccc1 | -1 (active)
101 | CCOc1ccc(-n2c(Cc3cc(=O)[nH]c(=O)[nH]3)nnc2SC(C)C(=O)OC)cc1 (stereo not drawn) | 0 (inactive)
102 | O=c1oc(-c2ccc(Br)o2)nc2ccccc12 | 0 (inactive)
103 | O=C(NNC(=O)c1cccnc1SCc1cccc([N+](=O)[O-])c1)c1cccnc1 | 0 (inactive)
